According to PubChem BioAssay:
Inconclusive results are not listed. For part of these data: Entries with a potency or affinity are not part of this list. Activity calls are given as the source filed them. Cut-off read from the data, not from the text of the source: active = fluorescence slope change above about 50%; inconclusive = mostly about 31% to 49%; inactive = weaker than that.

Experiments:
[1] = polyglutamine-triggered caspase-3 activation inhibitors, cell-based (AID 1583); conditions: polyglutamine-induced caspase-3 activation, cell assay; stronger effect = higher value;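 tested at 10 µM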
[2] = suppressors of polyQ aggregation in yeast, 75Q-TubU reporter (AID 1593); conditions: Yeast 75Q polyglutamine aggregation reporter
[3] = rescue of polyQ-huntingtin neuronal dysfunction in worms, whole organism, C. elegans mechanosensory neurons, N-terminal huntingtin (AID 1599); conditions: touch response, stronger effect = higher value
[4] = inhibitors of mitochondrial cytochrome c release, biochemical, purified mitochondria (AID 1603); conditions: stronger effect = lower value;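 note: mouse liver mitochondria challenged with calcium chloride; signal normalized to the plate average as 100%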
[5] = inhibitors of polyQ protein aggregation (AID 1604); conditions: polyglutamine-induced protein aggregation inhibition assay; stronger effect = higher value; tested at 2.5 µM
[6] = target: ATP-dependent translocase ABCB1 (Homo sapiens) (UniProt P08183); assay: MDR1 (ABCB1) efflux transporter inhibition, cell-based (AID 377); conditions: MDR1-expressing cells, fluorescent substrate accumulation slope; stronger effect = higher value; concentration not given here
Sequence of ATP-dependent translocase ABCB1 (Homo sapiens) (P08183 whole entry, looked up): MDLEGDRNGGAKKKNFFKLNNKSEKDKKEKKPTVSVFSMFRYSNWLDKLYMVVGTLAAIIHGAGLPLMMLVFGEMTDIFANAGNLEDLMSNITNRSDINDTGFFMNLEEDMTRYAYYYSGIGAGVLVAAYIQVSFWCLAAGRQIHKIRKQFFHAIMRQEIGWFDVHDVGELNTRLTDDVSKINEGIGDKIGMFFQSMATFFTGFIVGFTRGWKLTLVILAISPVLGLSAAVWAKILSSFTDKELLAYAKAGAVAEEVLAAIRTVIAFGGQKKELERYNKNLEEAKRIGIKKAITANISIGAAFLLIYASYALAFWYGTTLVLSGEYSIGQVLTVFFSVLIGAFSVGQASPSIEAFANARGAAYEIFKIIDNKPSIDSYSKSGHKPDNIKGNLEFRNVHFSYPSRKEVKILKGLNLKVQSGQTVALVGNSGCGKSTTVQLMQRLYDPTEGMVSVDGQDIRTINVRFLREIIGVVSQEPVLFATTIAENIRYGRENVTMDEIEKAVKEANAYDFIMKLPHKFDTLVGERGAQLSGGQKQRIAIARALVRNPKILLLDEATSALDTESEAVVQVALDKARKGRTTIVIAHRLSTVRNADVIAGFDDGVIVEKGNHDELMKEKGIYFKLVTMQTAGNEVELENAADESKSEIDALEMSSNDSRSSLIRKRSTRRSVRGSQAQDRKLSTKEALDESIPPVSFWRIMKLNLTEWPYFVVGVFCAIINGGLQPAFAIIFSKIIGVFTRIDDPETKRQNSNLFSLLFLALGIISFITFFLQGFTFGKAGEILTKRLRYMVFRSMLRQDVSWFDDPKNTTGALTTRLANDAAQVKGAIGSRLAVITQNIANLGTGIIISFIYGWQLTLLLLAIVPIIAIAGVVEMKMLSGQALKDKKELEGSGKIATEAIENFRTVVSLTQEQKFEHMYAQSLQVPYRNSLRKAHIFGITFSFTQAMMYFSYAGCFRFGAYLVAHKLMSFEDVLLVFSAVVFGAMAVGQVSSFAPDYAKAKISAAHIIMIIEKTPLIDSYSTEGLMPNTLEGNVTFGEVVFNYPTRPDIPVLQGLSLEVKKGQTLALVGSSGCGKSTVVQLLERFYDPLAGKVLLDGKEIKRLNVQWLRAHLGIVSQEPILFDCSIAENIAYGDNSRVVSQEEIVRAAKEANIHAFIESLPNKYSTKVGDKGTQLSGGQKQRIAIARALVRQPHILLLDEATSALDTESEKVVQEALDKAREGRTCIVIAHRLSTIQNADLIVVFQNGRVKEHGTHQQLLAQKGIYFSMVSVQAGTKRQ

Row | SMILES | inhibition [1] [%] | score [2] | rescue above control [3] | cytochrome c release ratio [4] | inhibition of aggregation [5] [%] | fluorescence slope change [6]
1 | O=C(O)c1ccccc1O | 11.5 | 0.77 | -5.04 | 0.97 | 56.1 | –
2 | CN1C(C(=O)Nc2ccccn2)=C(O)c2sccc2S1(=O)=O | -15.4 | 0.84 | -5.04 | 1.03 | 69.7 | –
3 | O=C(O)P(=O)(O)O | -16.3 | 1.28 | 9.34 | 0.68 | 30.6 | –
4 | CCC1(C)CC(=O)NC1=O (stereo unspecified) | 3.06 | 1.25 | 1.02 | 1.3 | 4.76 | –
5 | CSc1ccc2c(c1)C(N1CCN(C)CC1)Cc1ccccc1S2 (stereo unspecified) | 7.11 | 0.84 | 0 | 4.27 | 80.6 | –
6 | Oc1c(I)cc(I)c2cccnc12 | 17.6 | -0.2 | -12.4 | 1.04 | 24.2 | –
7 | CCCCCCCCCCCCCCCCCCOCC(O)CO (stereo unspecified) | -51.6 | 1.03 | 2.94 | 1 | 34.7 | –
8 | NC(=O)c1ccccc1O | -13.1 | 1.55 | 9.08 | 0.7 | 78.1 | –
9 | O=c1cc[nH]c(=S)[nH]1 | 2.52 | 1.24 | 1.48 | 1.09 | 41.5 | –
10 | NC(Cc1ccc(Cl)cc1)C(=O)O (stereo unspecified) | 2.04 | 1.27 | 22.3 | 0.79 | 83.3 | –
11 | CN(Cc1cnc2nc(N)nc(N)c2n1)c1ccc(C(=O)N[C@@H](CCC(=O)O)C(=O)O)cc1 | 25.6 | 0.69 | -10.9 | 1.08 | 74.6 | –
12 | COC(=O)[C@H]1[C@H]2C[C@@H]3c4[nH]c5cc(OC)ccc5c4CCN3C[C@H]2C[C@@H](OC(=O)c2cc(OC)c(OC)c(OC)c2)[C@@H]1OC | -42.7 | 1.16 | -12.7 | 1.46 | 63.2 | 51.8% (active)
13 | Cc1ncc([N+](=O)[O-])n1CCO | -3.1 | 1.16 | 22.1 | 0.97 | 58.7 | 22.4% (inactive)
14 | COc1cc(C(=O)NCc2ccc(OCCN(C)C)cc2)cc(OC)c1OC | 17.1 | 1.06 | -0.31 | 0.61 | 75.6 | –
15 | Nc1ccc(S(=O)(=O)Nc2cnc3ccccc3n2)cc1 | 26.1 | 1.42 | 9.63 | 1.1 | 22.7 | –
16 | Cc1ccsc1/C=C/C1=NCCCN1C | 26.5 | 0.99 | -7.31 | 0.66 | 25.5 | –
17 | CCCCOC(=O)c1ccc(N)cc1 | 10.7 | 0.73 | 12.6 | 0.92 | 7.84 | –
18 | CC(C(=O)O)c1ccc(C(=O)c2cccs2)cc1 (stereo unspecified) | 7.38 | 0.92 | -0.97 | 1.35 | 91.6 | 12.2% (inactive)
19 | Nc1ccc(N=Nc2ccccc2)c(N)n1 | 8.8 | 1.35 | -1.41 | 0.66 | 65.5 | –
20 | Cc1c(C(N)=O)cc([N+](=O)[O-])cc1[N+](=O)[O-] | -1.96 | 1.25 | 5.37 | 1.17 | 82.7 | –
21 | Oc1ccc(Cl)c2cccnc12 | 19.1 | -0.02 | -0.67 | 0.81 | 63.5 | –
22 | N[C@@H](CCC(=O)N[C@@H](CS)C(=O)NCC(=O)O)C(=O)O | 17.6 | 1.4 | -4.11 | 0.98 | 45.5 | –
23 | CC1=CC(=O)c2ccccc2C1=O | 56.7 | -0.01 | -12.4 | 1.17 | 53.5 | 81.2% (active)

Row | SMILES | inhibition [1] [%] | score [2] | rescue above control [3] | cytochrome c release ratio [4] | inhibition of aggregation [5] [%] | fluorescence slope change [6]
24 | O=C(O)c1cccnc1Nc1cccc(C(F)(F)F)c1 | 18.6 | -0.01 | 7.18 | 0.87 | -18.2 | –
25 | CC(Cc1cccc(C(F)(F)F)c1)NCCOC(=O)c1ccccc1 (stereo unspecified) | 15 | 1.42 | 0 | 1.02 | 40.9 | 69.3% (active)
26 | CS(=O)(=O)c1ccc([C@@H](O)[C@@H](CO)NC(=O)C(Cl)Cl)cc1 | -7.88 | 0.79 | -0.62 | 0.72 | 100 | –
27 | NC(=O)NC(=O)Cc1ccccc1 | 24.8 | 1.34 | -4.86 | 1.02 | 4.16 | –
28 | CC(=O)Oc1cccc(O)c1 | -9.3 | 1.19 | 8.59 | 0.86 | -34.2 | –
29 | CCCOc1ccccc1-c1nc2n[nH]nc2c(=O)[nH]1 | -7.12 | 0.63 | 1.11 | 0.54 | 18.4 | 11.9% (inactive)
30 | COc1c2occc2c(OC)c2c(=O)cc(C)oc12 | 3.52 | 0.76 | 0 | 1.14 | 63.2 | 54.2% (active)
31 | Cc1oncc1C(=O)Nc1ccc(C(F)(F)F)cc1 | -21.8 | 0.42 | -2.16 | 1.42 | 51 | 12.9% (inactive)
32 | NCCCCCC(=O)O | -5.51 | 1.37 | 1.88 | 1.36 | 75.6 | –
33 | O=C1OC(c2ccc(O)cc2)(c2ccc(O)cc2)c2ccccc21 | -3.42 | 1.29 | 8.67 | 4.22 | 70.1 | –
34 | CCCCN(CCCC)CCCOC(=O)c1ccc(N)cc1 | 5.65 | 1.13 | -6.3 | 0.76 | 39.2 | 85.2% (active)
35 | O=C(Nc1ccc([N+](=O)[O-])cc1Cl)c1cc(Cl)ccc1O | 63.3 | 1.5 | -13 | 0.91 | 41.7 | –
36 | CC(CN(C)C)CN1c2ccccc2CCc2ccccc21 (stereo unspecified) | 11.6 | 1.5 | -11.6 | 0.94 | 23.8 | 61.2% (active)
37 | Oc1ccc(Cl)cc1Cc1cc(Cl)ccc1O | 7.6 | -0.49 | 0 | 0.36 | 29.6 | –
38 | CCCCC1C(=O)N(c2ccccc2)N(c2ccc(O)cc2)C1=O (stereo unspecified) | -30.1 | 0.89 | -3.48 | 0.98 | 61 | –
39 | CN(C)CCCN1c2ccccc2Sc2ccc(C(F)(F)F)cc21 | 30.2 | 1.13 | 19.8 | 0.7 | 76 | –
40 | NS(=O)(=O)c1cc2c(cc1Cl)NC(C1CC3C=CC1C3)NS2(=O)=O (stereo unspecified) | 13 | 0.98 | 1.81 | 1.07 | 5.88 | –
41 | O=c1c(O)c(-c2ccc(O)c(O)c2)oc2cc(O)cc(O)c12 | 24.5 | 1.53 | 8.75 | 1.04 | 87.3 | –
42 | Cc1cc(C)nc(NS(=O)(=O)c2ccc(N)cc2)n1 | 5.54 | 1.45 | -12.8 | 1.13 | 22.2 | –
43 | Clc1ccccc1C(c1ccccc1)(c1ccccc1)n1ccnc1 | 60.7 | 0.26 | -7 | 4.6 | 41.7 | 67.9% (active)
44 | Cc1ccc(C(=O)c2ccc(CC(=O)O)n2C)cc1 | 3.78 | 1.04 | -3.75 | 1.04 | 23.8 | 69.6% (active)
45 | CN(C)CCOC(=O)C(c1ccccc1)C1(O)CCCC1 (stereo unspecified) | -1.25 | 1.17 | -1.73 | 0.87 | 90.7 | –
46 | C#CCN(C)Cc1ccccc1 | 17 | 1.16 | 30.7 | 1.06 | 0 | 71.9% (active)

Row | SMILES | inhibition [1] [%] | score [2] | rescue above control [3] | cytochrome c release ratio [4] | inhibition of aggregation [5] [%] | fluorescence slope change [6]
47 | COc1cnc(NS(=O)(=O)c2ccc(N)cc2)nc1 | 4.47 | 1.34 | -2.23 | 0.79 | 77.5 | 9.5% (inactive)
48 | NCC1CCC(C(=O)O)CC1 (stereo unspecified) | -11.3 | 1.25 | 8.04 | 0.77 | 74.7 | 64.7% (active)
49 | Cn1c(=O)c2c(ncn2CCO)n(C)c1=O | -0.98 | 1.29 | -7.41 | 1.08 | 56.7 | 50.2% (active)
50 | CCOc1ccc(NC(C)=O)cc1 | -10.9 | 0.84 | -2.44 | 0.87 | -59.3 | 5.5% (inactive)
51 | COc1ccccc1OCC(O)CO (stereo unspecified) | -27.7 | 0.87 | -10.8 | 1.15 | 58.9 | 12.6% (inactive)
52 | Cc1cc(C(C)(C)C)cc(C)c1CC1=NCCN1 | 23.6 | 1.63 | -3.36 | 1.05 | 63.4 | 26.6% (inactive)
53 | COc1ccc(CN(CCN(C)C)c2ccccn2)cc1 | 17.1 | 1.86 | 23.5 | 0.92 | 12.7 | 102% (active)
54 | CCN(CC)C(=O)N1CCN(C)CC1 | 14.8 | 1.32 | -3.55 | 0.61 | 85.9 | 25.5% (inactive)
55 | Cc1c(NC(=O)c2cccnc2)c(=O)n(-c2ccccc2)n1C | 13.7 | 1.39 | -0.65 | 0.9 | 85.9 | 25.2% (inactive)
56 | Clc1ccc(C(c2ccccc2Cl)C(Cl)Cl)cc1 (stereo unspecified) | 21 | -3.35 | 0 | 3.7 | 72.2 | 7.7% (inactive)
57 | CC(=O)OCC1=C(C(=O)O)N2C(=O)[C@@H](NC(=O)Cc3cccs3)[C@H]2SC1 | 11.1 | 1.29 | -1.7 | 0.78 | -17.5 | 2.1% (inactive)
58 | NS(=O)(=O)c1cc2c(cc1Cl)NC(C(Cl)Cl)NS2(=O)=O (stereo unspecified) | 12.2 | 1.03 | 12.5 | 1.13 | 79.6 | 24.8% (inactive)
59 | Cc1nnc(SCC2=C(C(=O)O)N3C(=O)[C@@H](NC(=O)Cn4cnnn4)[C@H]3SC2)s1 | 0.61 | 1.27 | 4.54 | 0.92 | 13.4 | -6.8% (inactive)
60 | CC(C)(Oc1ccc(Cl)cc1)C(=O)O | 17.7 | 1.27 | 11.6 | 1.13 | 38.2 | 21.7% (inactive)
61 | COc1ccc(CCN2CCC(Nc3nc4ccccc4n3Cc3ccc(F)cc3)CC2)cc1 | 17.9 | 1.54 | 0 | 0.61 | -3.03 | 189% (active)
62 | CCn1cc(C(=O)O)c(=O)c2cnc(N3CCCC3)nc21 | -13.1 | 0.98 | 7.28 | 1.33 | 85.9 | 55.2% (active)
63 | CC(C)COCC(CN(Cc1ccccc1)c1ccccc1)N1CCCC1 (stereo unspecified) | 7.56 | 1.17 | 1.23 | 0.32 | 23.6 | 131% (active)
64 | CN1CCC(OC(c2ccccc2)c2ccccc2)CC1 | -34.9 | 1.74 | -9.83 | 1.09 | 81.6 | 7.9% (inactive)
65 | CC1(C)OC(=O)NC1=O | -3.41 | 1.47 | 14.1 | 0.85 | 33.3 | 19.4% (inactive)
66 | C=CCc1ccccc1OCC(O)CNC(C)C (stereo unspecified) | 3.86 | 1.39 | 6.88 | 1.44 | 14.3 | 80.3% (active)
67 | CCCCC(CC)CN1CN(CC(CC)CCCC)CC(C)(N)C1 (stereo unspecified) | 22.5 | 0.11 | 0 | 0.41 | 1.83 | 61.9% (active)
68 | C/C=C(/C(=C/C)c1ccc(O)cc1)c1ccc(O)cc1 | 31.3 | 0.33 | -4.61 | 4.08 | 63.2 | 10.7% (inactive)
69 | CC(=O)NO | 31.8 | 1.13 | -5.59 | 0.77 | 58.3 | 25.2% (inactive)
